# Experiments:
# Assay in all cases: DAPPL (digital affinity profiling via proximity ligation, sequencing); 10 mM Tris-HCl pH 7.5, 50 mM NaCl, 1 mM DTT, 4% glycerol, room temperature, 30 min; GST-TFs on glutathione beads, 16-mer random dsDNA library, 0.1% formaldehyde crosslink after washing; high values mean tight binding
# FLI1 = target: T1, FLI1 (Homo sapiens, UniProt Q01543 1-452); details: protein: recombinant; tags: N-terminal GST; dsDNA, one strand shown
# T1 sequence: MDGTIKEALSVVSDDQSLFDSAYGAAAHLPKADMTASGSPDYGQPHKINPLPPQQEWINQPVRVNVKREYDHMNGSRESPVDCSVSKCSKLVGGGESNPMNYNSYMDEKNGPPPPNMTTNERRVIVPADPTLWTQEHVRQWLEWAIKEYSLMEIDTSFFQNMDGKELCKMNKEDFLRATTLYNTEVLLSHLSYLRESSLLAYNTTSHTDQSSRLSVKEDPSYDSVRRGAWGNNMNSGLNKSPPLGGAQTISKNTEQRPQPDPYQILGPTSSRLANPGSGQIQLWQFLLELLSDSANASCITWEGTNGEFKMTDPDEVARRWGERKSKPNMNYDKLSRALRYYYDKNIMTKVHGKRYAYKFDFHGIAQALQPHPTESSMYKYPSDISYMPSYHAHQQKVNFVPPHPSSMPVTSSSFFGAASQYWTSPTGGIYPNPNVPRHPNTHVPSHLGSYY
# Procedure, shortened: (§1)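 The binding signal reported is, for every hexamer, its read frequency for a factor over its read frequency for the tag-only sample. Reads came from pools of yeast-expressed, GST-fused human transcription factors on glutathione beads, barcoded with DNA and mixed with that sample, which were incubated with 200 nmole of a random double-stranded 16-mer DNA library in Tris/NaCl/DTT/glycerol buffer at room temperature for 30 min. After washing, the pools were crosslinked with 0.1% formaldehyde, proximity-ligated with BsaI/T4 ligase for 1 h at 37 °C, PCR-amplified and sequenced on an Illumina NextSeq500.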
# ELK1 = target: T2, ELK1 (Homo sapiens, UniProt P19419 1-428); details: protein: recombinant; tags: N-terminal GST; dsDNA, one strand shown
# T2 sequence: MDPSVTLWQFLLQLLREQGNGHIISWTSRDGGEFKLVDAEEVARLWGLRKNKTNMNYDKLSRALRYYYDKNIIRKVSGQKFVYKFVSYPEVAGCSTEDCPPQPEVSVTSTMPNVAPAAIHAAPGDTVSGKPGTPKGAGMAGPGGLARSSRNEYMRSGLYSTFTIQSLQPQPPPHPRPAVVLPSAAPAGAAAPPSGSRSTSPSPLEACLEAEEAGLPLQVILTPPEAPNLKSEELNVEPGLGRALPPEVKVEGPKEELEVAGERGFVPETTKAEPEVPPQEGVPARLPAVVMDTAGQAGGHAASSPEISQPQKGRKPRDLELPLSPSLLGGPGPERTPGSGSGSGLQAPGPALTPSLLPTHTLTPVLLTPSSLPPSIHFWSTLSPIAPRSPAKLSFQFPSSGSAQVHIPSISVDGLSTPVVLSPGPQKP
# Procedure, shortened: as §1
# GABPA = target: T3, GABPA (Homo sapiens, UniProt Q06546 1-454); details: protein: recombinant; tags: N-terminal GST; dsDNA, one strand shown
# T3 sequence: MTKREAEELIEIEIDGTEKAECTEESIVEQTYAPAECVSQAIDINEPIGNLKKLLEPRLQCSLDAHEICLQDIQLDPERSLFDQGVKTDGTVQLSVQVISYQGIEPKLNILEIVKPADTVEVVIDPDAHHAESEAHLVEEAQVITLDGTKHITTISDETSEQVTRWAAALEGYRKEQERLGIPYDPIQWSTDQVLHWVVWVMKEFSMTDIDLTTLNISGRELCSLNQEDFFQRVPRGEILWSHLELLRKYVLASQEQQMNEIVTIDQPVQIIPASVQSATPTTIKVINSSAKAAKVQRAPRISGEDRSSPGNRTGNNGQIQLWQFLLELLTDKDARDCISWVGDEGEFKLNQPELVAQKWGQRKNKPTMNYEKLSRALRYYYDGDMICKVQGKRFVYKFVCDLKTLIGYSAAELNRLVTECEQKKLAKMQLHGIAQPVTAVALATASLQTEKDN
# Procedure, shortened: as §1
# ERG = target: T4, ERG (Homo sapiens, UniProt P11308 1-479); details: protein: recombinant; tags: N-terminal GST; dsDNA, one strand shown
# T4 sequence: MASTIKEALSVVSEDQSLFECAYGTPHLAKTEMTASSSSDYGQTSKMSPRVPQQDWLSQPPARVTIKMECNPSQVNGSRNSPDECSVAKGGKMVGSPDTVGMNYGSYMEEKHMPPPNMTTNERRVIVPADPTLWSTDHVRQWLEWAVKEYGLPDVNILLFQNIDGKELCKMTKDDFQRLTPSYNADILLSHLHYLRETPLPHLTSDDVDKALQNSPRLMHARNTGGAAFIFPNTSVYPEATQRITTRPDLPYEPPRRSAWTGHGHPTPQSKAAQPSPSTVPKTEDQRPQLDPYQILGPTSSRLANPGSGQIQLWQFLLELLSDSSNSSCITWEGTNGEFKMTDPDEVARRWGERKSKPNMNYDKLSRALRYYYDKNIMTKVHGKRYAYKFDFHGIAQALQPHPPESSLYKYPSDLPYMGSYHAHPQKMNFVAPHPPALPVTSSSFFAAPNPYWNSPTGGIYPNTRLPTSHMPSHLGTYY
# Procedure, shortened: as §1
# ELF1 = ELF1 (Homo sapiens, UniProt P32519 1-619); details: protein: recombinant; tags: N-terminal GST; dsDNA, one strand shown
# Sequence of ELF1 (P32519 whole entry): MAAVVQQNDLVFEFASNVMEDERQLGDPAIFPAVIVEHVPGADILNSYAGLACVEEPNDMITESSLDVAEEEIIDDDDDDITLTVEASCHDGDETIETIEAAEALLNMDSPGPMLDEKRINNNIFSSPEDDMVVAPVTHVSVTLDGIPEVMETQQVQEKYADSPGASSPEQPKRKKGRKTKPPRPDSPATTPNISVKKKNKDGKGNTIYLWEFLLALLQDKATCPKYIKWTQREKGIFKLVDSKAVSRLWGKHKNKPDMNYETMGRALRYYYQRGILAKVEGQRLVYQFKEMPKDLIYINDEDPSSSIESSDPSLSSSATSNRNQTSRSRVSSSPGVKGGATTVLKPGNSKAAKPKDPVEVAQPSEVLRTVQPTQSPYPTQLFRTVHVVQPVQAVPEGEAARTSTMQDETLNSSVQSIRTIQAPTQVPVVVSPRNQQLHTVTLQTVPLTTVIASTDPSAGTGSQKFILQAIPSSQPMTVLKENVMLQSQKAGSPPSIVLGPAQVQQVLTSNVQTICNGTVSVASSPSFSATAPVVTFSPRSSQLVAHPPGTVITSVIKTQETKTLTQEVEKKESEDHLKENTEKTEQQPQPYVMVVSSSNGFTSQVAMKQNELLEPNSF
# Procedure, shortened: as §1
# EHF = target: T5, EHF (Homo sapiens, UniProt Q9NZC4 1-300); details: protein: recombinant; tags: N-terminal GST; dsDNA, one strand shown
# T5 sequence: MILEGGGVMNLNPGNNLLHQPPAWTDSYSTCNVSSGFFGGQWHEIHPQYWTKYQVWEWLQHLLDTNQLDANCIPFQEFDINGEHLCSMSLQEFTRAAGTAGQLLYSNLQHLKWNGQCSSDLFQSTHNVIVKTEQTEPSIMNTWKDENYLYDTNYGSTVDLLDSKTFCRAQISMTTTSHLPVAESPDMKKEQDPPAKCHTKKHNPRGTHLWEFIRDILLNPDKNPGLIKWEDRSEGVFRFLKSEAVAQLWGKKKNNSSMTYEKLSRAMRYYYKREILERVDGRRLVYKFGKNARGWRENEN
# Procedure, shortened: as §1
# SPI1 = SPI1 (Homo sapiens, UniProt P17947 1-270); details: protein: recombinant; tags: N-terminal GST; dsDNA, one strand shown
# Procedure, shortened: as §1
# SPIB = SPIB (Homo sapiens, UniProt Q01892 1-262); details: protein: recombinant; tags: N-terminal GST; dsDNA, one strand shown
# Sequence of SPIB (Q01892 whole entry): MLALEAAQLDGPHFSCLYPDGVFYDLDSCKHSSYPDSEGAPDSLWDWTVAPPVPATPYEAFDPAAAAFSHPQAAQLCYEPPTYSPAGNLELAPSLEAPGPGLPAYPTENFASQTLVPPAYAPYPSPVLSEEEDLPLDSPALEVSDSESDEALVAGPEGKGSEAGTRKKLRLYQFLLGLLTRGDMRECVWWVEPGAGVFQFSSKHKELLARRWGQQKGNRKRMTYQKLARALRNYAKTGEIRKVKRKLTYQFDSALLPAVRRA
# Procedure, shortened: as §1
# ELK3 = target: T6, ELK3 (Homo sapiens, UniProt P41970 1-407); details: protein: recombinant; tags: N-terminal GST; dsDNA, one strand shown
# T6 sequence: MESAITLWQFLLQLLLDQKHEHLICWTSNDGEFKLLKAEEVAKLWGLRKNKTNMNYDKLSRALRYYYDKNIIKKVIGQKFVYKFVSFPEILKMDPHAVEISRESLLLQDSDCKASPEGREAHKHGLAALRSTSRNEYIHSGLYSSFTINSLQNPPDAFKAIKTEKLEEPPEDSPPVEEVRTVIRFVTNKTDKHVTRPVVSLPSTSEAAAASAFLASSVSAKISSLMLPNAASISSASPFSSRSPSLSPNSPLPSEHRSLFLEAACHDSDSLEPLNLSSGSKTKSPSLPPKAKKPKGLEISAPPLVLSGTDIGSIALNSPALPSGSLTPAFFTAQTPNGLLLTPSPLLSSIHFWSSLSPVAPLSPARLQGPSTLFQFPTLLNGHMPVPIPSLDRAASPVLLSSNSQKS
# Procedure, shortened: as §1
# FEV = target: T7, FEV (Homo sapiens, UniProt Q99581 1-238); details: protein: recombinant; tags: N-terminal GST; dsDNA, one strand shown
# T7 sequence: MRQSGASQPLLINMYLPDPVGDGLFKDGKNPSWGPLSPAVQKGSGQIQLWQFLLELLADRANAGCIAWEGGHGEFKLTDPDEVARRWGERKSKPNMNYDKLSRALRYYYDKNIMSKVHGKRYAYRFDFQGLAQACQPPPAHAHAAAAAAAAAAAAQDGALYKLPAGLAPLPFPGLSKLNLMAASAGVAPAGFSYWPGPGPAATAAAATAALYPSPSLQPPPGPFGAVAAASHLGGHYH
# Procedure, shortened: as §1
# ETV5 = ETV5 (Homo sapiens, UniProt P41161 1-510); details: protein: recombinant; tags: N-terminal GST; dsDNA, one strand shown
# Sequence of ETV5 (P41161 whole entry): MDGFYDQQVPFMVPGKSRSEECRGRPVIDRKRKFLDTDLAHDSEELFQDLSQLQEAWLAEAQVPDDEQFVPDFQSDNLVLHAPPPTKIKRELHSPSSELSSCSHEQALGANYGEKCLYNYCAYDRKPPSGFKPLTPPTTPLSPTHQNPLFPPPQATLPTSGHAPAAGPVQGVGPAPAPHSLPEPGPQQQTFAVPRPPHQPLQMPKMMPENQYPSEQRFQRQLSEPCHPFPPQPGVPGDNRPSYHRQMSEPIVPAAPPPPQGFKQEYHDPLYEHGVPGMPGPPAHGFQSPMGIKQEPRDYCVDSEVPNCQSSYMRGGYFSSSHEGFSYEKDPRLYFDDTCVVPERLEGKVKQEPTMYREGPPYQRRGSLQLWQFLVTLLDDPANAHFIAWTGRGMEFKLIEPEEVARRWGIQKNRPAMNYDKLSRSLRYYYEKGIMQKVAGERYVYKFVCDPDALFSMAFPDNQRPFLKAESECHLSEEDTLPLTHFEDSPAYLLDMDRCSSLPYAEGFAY
# Procedure, shortened: as §1
# HSF1 = HSF1 (Homo sapiens, UniProt Q00613 1-529); details: protein: recombinant; tags: N-terminal GST; chain copies: 3; dsDNA, one strand shown
# Sequence of HSF1 (Q00613 whole entry): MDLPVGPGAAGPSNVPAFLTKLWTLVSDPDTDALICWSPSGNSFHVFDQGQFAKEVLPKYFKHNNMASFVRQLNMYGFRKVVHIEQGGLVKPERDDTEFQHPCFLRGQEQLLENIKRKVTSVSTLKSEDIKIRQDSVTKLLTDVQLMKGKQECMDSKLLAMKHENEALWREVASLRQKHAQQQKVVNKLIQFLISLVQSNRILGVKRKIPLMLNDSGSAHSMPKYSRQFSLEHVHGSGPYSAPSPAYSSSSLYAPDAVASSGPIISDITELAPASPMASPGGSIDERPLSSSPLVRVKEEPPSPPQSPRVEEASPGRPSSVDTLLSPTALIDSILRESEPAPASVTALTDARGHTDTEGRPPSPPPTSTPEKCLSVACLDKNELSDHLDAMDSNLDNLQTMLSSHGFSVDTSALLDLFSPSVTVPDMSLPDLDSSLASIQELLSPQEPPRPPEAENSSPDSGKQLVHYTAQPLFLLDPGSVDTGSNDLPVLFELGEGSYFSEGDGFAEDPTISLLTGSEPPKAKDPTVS
# Procedure, shortened: as §1
# ELF4 = ELF4 (Homo sapiens, UniProt Q99607 1-663); details: protein: recombinant; tags: N-terminal GST; dsDNA, one strand shown
# Sequence of ELF4 (Q99607 whole entry): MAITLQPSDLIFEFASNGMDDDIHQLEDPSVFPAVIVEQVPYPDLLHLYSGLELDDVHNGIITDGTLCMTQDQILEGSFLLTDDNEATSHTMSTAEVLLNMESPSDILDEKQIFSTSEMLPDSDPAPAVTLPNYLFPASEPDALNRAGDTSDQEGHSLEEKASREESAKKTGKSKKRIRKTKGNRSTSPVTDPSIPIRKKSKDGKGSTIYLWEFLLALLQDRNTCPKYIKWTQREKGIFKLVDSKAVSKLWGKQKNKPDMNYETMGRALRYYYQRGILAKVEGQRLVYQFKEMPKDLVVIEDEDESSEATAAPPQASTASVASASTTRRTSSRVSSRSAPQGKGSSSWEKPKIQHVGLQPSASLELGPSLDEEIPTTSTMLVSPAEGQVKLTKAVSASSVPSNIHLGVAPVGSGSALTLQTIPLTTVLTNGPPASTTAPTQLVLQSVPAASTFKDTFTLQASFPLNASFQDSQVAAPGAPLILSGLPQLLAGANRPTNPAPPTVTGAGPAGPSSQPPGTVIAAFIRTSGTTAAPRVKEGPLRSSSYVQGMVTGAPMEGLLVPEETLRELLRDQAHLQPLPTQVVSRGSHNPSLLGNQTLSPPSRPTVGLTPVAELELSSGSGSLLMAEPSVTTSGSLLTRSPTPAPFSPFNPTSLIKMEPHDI
# Procedure, shortened: as §1
# ELK4 = target: T8, ELK4 (Homo sapiens, UniProt P28324-2 1-405); details: protein: recombinant; tags: N-terminal GST; dsDNA, one strand shown
# T8 sequence: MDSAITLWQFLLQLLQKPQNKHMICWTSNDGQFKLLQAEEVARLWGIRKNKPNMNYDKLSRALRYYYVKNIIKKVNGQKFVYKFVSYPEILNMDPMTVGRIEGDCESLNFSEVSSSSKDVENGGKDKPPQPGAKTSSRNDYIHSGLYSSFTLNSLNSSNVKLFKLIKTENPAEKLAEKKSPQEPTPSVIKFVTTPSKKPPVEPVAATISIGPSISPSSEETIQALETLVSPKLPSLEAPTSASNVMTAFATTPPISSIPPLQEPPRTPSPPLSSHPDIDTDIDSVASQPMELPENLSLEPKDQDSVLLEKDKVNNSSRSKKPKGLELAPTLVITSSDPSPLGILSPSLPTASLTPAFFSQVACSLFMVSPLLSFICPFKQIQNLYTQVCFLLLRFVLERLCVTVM
# Procedure, shortened: as §1
# ELF3 = target: T9, ELF3 (Homo sapiens, UniProt P78545 1-371); details: protein: recombinant; tags: N-terminal GST; dsDNA, one strand shown
# T9 sequence: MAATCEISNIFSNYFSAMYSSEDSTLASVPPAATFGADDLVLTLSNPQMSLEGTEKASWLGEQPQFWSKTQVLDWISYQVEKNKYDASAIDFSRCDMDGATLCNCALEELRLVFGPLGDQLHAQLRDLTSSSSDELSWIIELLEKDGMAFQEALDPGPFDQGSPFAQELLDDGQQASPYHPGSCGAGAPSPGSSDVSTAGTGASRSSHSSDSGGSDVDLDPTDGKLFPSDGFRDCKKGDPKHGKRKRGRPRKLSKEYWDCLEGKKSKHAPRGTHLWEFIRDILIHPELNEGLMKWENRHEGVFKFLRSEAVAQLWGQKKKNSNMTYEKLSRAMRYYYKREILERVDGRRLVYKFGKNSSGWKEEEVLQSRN
# Procedure, shortened: as §1
# ETV1 = ETV1 (Homo sapiens, UniProt P50549 1-477); details: protein: recombinant; tags: N-terminal GST; dsDNA, one strand shown
# Sequence of ETV1 (P50549 whole entry): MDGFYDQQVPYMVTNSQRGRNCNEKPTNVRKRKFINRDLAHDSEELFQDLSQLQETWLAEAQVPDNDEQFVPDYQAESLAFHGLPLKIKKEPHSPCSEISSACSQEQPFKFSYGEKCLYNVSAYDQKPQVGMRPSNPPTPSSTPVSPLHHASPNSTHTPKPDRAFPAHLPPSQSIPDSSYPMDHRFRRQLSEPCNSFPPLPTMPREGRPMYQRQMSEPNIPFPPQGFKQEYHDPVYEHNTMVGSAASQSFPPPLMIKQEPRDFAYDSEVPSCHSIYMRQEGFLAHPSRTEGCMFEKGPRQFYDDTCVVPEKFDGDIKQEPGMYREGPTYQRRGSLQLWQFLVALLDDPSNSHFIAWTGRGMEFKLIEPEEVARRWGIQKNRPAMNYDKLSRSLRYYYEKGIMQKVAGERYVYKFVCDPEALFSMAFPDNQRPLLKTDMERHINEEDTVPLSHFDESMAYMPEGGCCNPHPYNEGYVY
# Procedure, shortened: as §1
sequence,measurement,setting,value
CAAGCA,binding signal,FLI1,"1.1 fold enrichment (6-mer frequency, TF over GST control)"
same,binding signal,ELK1,"1.1 fold enrichment (6-mer frequency, TF over GST control)"
same,binding signal,GABPA,"1.14 fold enrichment (6-mer frequency, TF over GST control)"
same,binding signal,ERG,"1.07 fold enrichment (6-mer frequency, TF over GST control)"
same,binding signal,ELF1,"1.18 fold enrichment (6-mer frequency, TF over GST control)"
same,binding signal,EHF,"1.02 fold enrichment (6-mer frequency, TF over GST control)"
same,binding signal,SPI1,"1.07 fold enrichment (6-mer frequency, TF over GST control)"
same,binding signal,SPIB,"1.06 fold enrichment (6-mer frequency, TF over GST control)"
same,binding signal,ELK3,"1.1 fold enrichment (6-mer frequency, TF over GST control)"
same,binding signal,FEV,"1.13 fold enrichment (6-mer frequency, TF over GST control)"
same,binding signal,ETV5,"1.17 fold enrichment (6-mer frequency, TF over GST control)"
same,binding signal,HSF1,"1.03 fold enrichment (6-mer frequency, TF over GST control)"
same,binding signal,ELF4,"1.16 fold enrichment (6-mer frequency, TF over GST control)"
same,binding signal,ELK4,"1.14 fold enrichment (6-mer frequency, TF over GST control)"
same,binding signal,ELF3,"1.28 fold enrichment (6-mer frequency, TF over GST control)"
same,binding signal,ETV1,"1.1 fold enrichment (6-mer frequency, TF over GST control)"
